{
  "source": "PubChem BioAssay AID449762",
  "about": "(Southern Research Specialized Biocontainment Screening …, 2010)",
  "note": "About 1,900 (0.58%) of roughly 330,000 compounds were called active. Inconclusive results (about 4%) are left out. Only a sample is shown. Results with a measured potency or affinity are listed apart. A number with no mark means an inactive call. Rule as the data show it: inconclusive = inhibition above about 70% without an active follow-up result; inactive = below that.",
  "data": [
    {"experiment": "M. tuberculosis growth inhibition, HTS (AID 449762);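 also: bacterial growth assessed after seven days of incubation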", "settings": "M. tuberculosis H37Rv growth inhibition, 7H9 media; at 25 µM; active compounds read high", "units": {"inhibition": "%"}, "values": [
      {"smiles": "Cc1ccc(Oc2ccc(Oc3ccc(C)cc3)nn2)cc1", "inhibition": 1.77},
      {"smiles": "O=C(CN1CCN(S(=O)(=O)c2ccccc2)CC1)N1CCCCC1", "inhibition": -3.13},
      {"smiles": "CN(C)CCCn1c(NCc2ccc3c(c2)OCO3)nc2ccccc21", "inhibition": -3.55},
      {"smiles": "CCCn1c(NCc2ccc3c(c2)OCO3)nc2ccccc21", "inhibition": 13.3},
      {"smiles": "CNC(=O)c1c(NC(=O)c2ccco2)sc2c1CCC2", "inhibition": 8.18},
      {"smiles": "O=C(CCNS(=O)(=O)c1ccccc1)NNC(=O)COc1ccccc1F", "inhibition": 0.68},
      {"smiles": "CCCOC(=O)c1cccc(NC(=O)COc2ccc([N+](=O)[O-])cc2)c1", "inhibition": 66.4},
      {"smiles": "CC(=O)C(C)Oc1ccc(Cc2ncc(C(F)(F)F)cc2Cl)cc1", "note": "(centres undefined)", "inhibition": 10.2},
      {"smiles": "NC(=O)COc1ccc(Cc2ncc(C(F)(F)F)cc2Cl)cc1", "inhibition": 5.51},
      {"smiles": "C=CCn1c(SCC(=O)c2c(N)n(C)c(=O)n(C)c2=O)nnc1-c1ccoc1C", "inhibition": 2.92},
      {"smiles": "CC(Sc1nnc(-c2cccnc2)n1N)C(=O)N1CCOCC1", "note": "(centres undefined)", "inhibition": -0.03},
      {"smiles": "COc1cc(C(=O)NCCC(=O)NCCN2CCCCCC2)cc(OC)c1OC", "inhibition": -5.5},
      {"smiles": "COC(=O)COc1ccc(S(=O)(=O)NCCC2=CCCCC2)cc1", "inhibition": 59.1},
      {"smiles": "CCCNS(=O)(=O)c1ccc(OCC(=O)NCCC2=CCCCC2)cc1", "inhibition": -5.92},
      {"smiles": "CC1CC(NS(=O)(=O)c2cc3c4c(c2)CCN4C(=O)CC3)CC(C)(C)C1", "note": "(centres undefined)", "inhibition": 12.2},
      {"smiles": "Cc1ccc(-n2cc(-c3ccccc3)c3c(=O)[nH]cnc32)cc1", "inhibition": 8.81},
      {"smiles": "O=c1[nH]cnc2c1c(-c1ccccc1)cn2-c1ccccc1", "inhibition": 5.31},
      {"smiles": "COc1ccc(CCNC(=O)c2[nH]c(C)c(C(C)=O)c2C)cc1OC", "inhibition": -6.23},
      {"smiles": "Cc1ccc(-c2nc3ccccc3[nH]2)cc1NC(=O)/C=C/c1ccco1", "inhibition": 7.41},
      {"smiles": "O=C(/C=C/c1ccco1)Nc1ccc(-c2nc3ccccc3[nH]2)cc1", "inhibition": -5.99},
      {"smiles": "COC(=O)c1nnn(-c2nonc2N)c1CSc1ccccn1", "inhibition": -4.14},
      {"smiles": "Cc1ccc(NC(=O)c2ccccc2SCC(=O)N2CCCC2)cc1S(=O)(=O)N(C)C", "inhibition": -1.08},
      {"smiles": "COc1cccc(N(C(=O)Cn2nnc(-c3ccc(C)cc3)n2)C(C(=O)NC(C)(C)C)c2c[nH]c3ccccc23)c1", "note": "(centres undefined)", "inhibition": -12.2},
      {"smiles": "CC(C)(C)NC(=O)C(c1c[nH]c2ccccc12)N(C(=O)Cn1nnc(-c2ccc(Cl)cc2)n1)c1ccccc1F", "note": "(centres undefined)", "inhibition": 2.56},
      {"smiles": "Cc1cc([N+](=O)[O-])nn1CC(=O)Nc1cnc2ccccc2c1", "inhibition": -3.67},
      {"smiles": "Cc1ccc(CCNC(=O)c2nn(C)c3c2CS(=O)(=O)c2ccccc2-3)cc1", "inhibition": 3.98},
      {"smiles": "CCOC(=O)C1CCN(C(=S)NC(=O)c2cccs2)CC1", "inhibition": 0.89},
      {"smiles": "O=C(NC(=S)N1CCCCC1)c1cccs1", "inhibition": 4.84},
      {"smiles": "Cn1c(-c2ccsc2)c(-c2cccs2)c2cc(-c3ccc4cc[nH]c4c3)ccc21", "inhibition": -1.89},
      {"smiles": "Cc1ccc(NC(=O)C(c2ccccc2)N2CCN(C(=O)c3ccco3)CC2)cc1Cl", "note": "(centres undefined)", "inhibition": -11.9},
      {"smiles": "Cc1nn(-c2nc3ccccc3s2)c(N)c1-c1ccc(Cl)cc1", "inhibition": 1.29},
      {"smiles": "Cc1nn(-c2nc3ccccc3[nH]2)c(=O)c2ccccc12", "inhibition": 5.73},
      {"smiles": "Cc1cc(C)nc(NS(=O)(=O)c2ccc(NS(=O)(=O)c3ccccc3)cc2)n1", "inhibition": -6.64},
      {"smiles": "CC1(C)Cc2c(sc3c2C(=O)N(c2ccccc2)C2=NCCCN23)CO1", "inhibition": 1.18},
      {"smiles": "CCCC(=O)Nc1nc(C(=O)OCC)cs1", "inhibition": 2.98},
      {"smiles": "CCOC(=O)c1csc(NC(C)=O)n1", "inhibition": 0.4},
      {"smiles": "O=C(c1ccc(Cl)cc1)C1CCCN(Cc2cccc3cccnc23)C1", "note": "(centres undefined)", "inhibition": 9.96},
      {"smiles": "O=C(CCCOc1ccc(Cl)cc1)Nc1cccc(C(=O)O)c1", "inhibition": 7.01},
      {"smiles": "O=C(OCCN1C(=O)c2ccccc2C1=O)c1ccco1", "inhibition": -9.08},
      {"smiles": "O=C(OCCN1CCCCC1)c1cc2ccccc2o1", "inhibition": -14.3},
      {"smiles": "COc1ccccc1/C=C/C=N/n1c(C2CCCCC2)n[nH]c1=S", "inhibition": 0.81},
      {"smiles": "CC(=O)c1ccc(N2CCN(C(=O)c3cc(-c4ccncc4)nc4ccc(Cl)cc34)CC2)cc1", "inhibition": 7.21},
      {"smiles": "Cc1cccc(CN2C(=O)/C(=C\\c3ccc(C(=O)NCCN4CCOCC4)cc3)Sc3ccccc32)c1", "inhibition": 49.5},
      {"smiles": "CN1CCN(CCCNC(=O)c2ccc(/C=C3\\Oc4ccccc4N(Cc4ccccc4F)C3=O)cc2)CC1", "inhibition": 57.7},
      {"smiles": "Cc1ccc(Cn2nc(C)c(NC(=O)CSc3n[nH]c(C)c3[N+](=O)[O-])c2C)cc1", "inhibition": -3.06},
      {"smiles": "O=C(NC1CCN(C(=O)N2c3ccccc3Sc3ccccc32)CC1)c1ccccc1Cl", "inhibition": 62.3},
      {"smiles": "O=C(NC1CCN(C(=O)N2c3ccccc3Sc3ccccc32)CC1)c1ccco1", "inhibition": -19.1},
      {"smiles": "Cc1sc2ncnc(SCC(=O)c3cccs3)c2c1C", "inhibition": -19.7},
      {"smiles": "COC(=O)c1ccccc1NC(=O)c1cc2n(n1)C(C(F)F)CC(C(F)F)N2", "note": "(centres undefined)", "inhibition": -2.91},
      {"smiles": "O=c1[nH]c(SCc2ccc(Cl)cc2)nc2ccccc12", "inhibition": 4.03},
      {"smiles": "O=C(CSc1nc2[nH]ncc2c(=O)[nH]1)NCc1ccccc1", "inhibition": -0.89},
      {"smiles": "CC1CC(C)CN(CCOc2ccccc2-c2ccccc2)C1", "note": "(centres undefined)", "inhibition": 3.01},
      {"smiles": "O=C(COC(=O)c1ccc2c(c1)S(=O)(=O)N=C1CCCCCN12)NCCc1ccc(F)cc1", "inhibition": -6.19},
      {"smiles": "COCC(=O)N(Cc1cc2ccc(C)cc2[nH]c1=O)c1ccc(C)cc1C", "inhibition": -1.78},
      {"smiles": "Cc1ccc(-c2c(C#N)c(N)nc3c2CCCCCC3)o1", "inhibition": 21.5},
      {"smiles": "CSc1ccccc1NC(=O)CN(C)CC(=O)c1[nH]c(C)c(C(C)=O)c1C", "inhibition": -0.15},
      {"smiles": "Cc1ccc(S(=O)(=O)N2CCN(C(=O)Cn3c(=O)oc4ccccc43)CC2)cc1", "inhibition": 8.54},
      {"smiles": "Cc1nc(-c2nc(-c3c(C(=O)NNC(=O)Nc4cccc(Cl)c4)noc3C)cs2)cs1", "inhibition": 11.3},
      {"smiles": "Cc1nc(-c2nc(-c3c(C(=O)NNC(=O)Nc4ccccc4)noc3C)cs2)cs1", "inhibition": -4.32},
      {"smiles": "CC(=O)Nc1c(C(=O)NCc2ccccc2)nnn1Cc1ccccc1", "inhibition": -10.2},
      {"smiles": "COc1ccc(N(CC(=O)Nc2ccccc2C(=O)O)S(=O)(=O)c2ccc(C)c([N+](=O)[O-])c2)cc1", "inhibition": -2.79},
      {"smiles": "COc1ccc(N(CC(=O)Nc2ccc(C)cc2C)S(=O)(=O)c2c(C)n[nH]c2C)cc1", "inhibition": 6.74},
      {"smiles": "COc1ccc(N(CC(=O)Nc2ccccc2F)S(=O)(=O)c2ccc(C)c([N+](=O)[O-])c2)cc1", "inhibition": 0.33},
      {"smiles": "COc1ccc(N(CC(=O)Nc2ccc(Cl)cc2)S(=O)(=O)c2c(C)n[nH]c2C)cc1", "inhibition": 2.17},
      {"smiles": "O=C(CCSc1nnc2ccccn12)Nc1ccc2c(c1)OCO2", "inhibition": -0.07},
      {"smiles": "COc1ccc(OC)c(S(=O)(=O)Nc2cc(Cl)cc(Cl)c2)c1", "inhibition": -2.29},
      {"smiles": "CN1/C(=C\\C(=S)NC(=O)c2ccccc2Cl)C(C)(C)c2ccccc21", "inhibition": -5.96},
      {"smiles": "CC(C)C(=O)NC(=S)/C=C1/N(C)c2ccccc2C1(C)C", "inhibition": 2.15},
      {"smiles": "Cc1cccc(NS(=O)(=O)c2csc(C(N)=O)c2)c1C", "inhibition": -0.04},
      {"smiles": "Cc1ccc(CC(=O)Nc2cc(C)ccn2)cc1", "inhibition": 3.78},
      {"smiles": "CC1Sc2ccc(S(=O)(=O)CCC(=O)Nc3ccccc3Cl)cc2NC1=O", "note": "(centres undefined)", "inhibition": 0.85},
      {"smiles": "CCOC(=O)C1CCN(CC(O)COc2ccc(C(C)=O)cc2)CC1", "note": "(centres undefined)", "inhibition": -0.99},
      {"smiles": "CCOC(=O)C1CCN(CC(O)COc2ccc(C(=O)CC)cc2)CC1", "note": "(centres undefined)", "inhibition": -15.2},
      {"smiles": "COC(=O)c1ccc(CNC(=O)COC(=O)c2cccs2)cc1", "inhibition": 12.5},
      {"smiles": "COc1ccc(/C=C2\\N=C(C)N(c3ccc4ccccc4c3)C2=O)cc1OC", "inhibition": 4.18},
      {"smiles": "COc1ccccc1-c1nnc(NC(=O)c2ccc(S(=O)(=O)N3CCOCC3)cc2)o1", "inhibition": 43.3},
      {"smiles": "COc1cc(-c2nnc(NC(=O)c3ccc(S(=O)(=O)N4CCOCC4)cc3)o2)cc(OC)c1OC", "inhibition": 5.07},
      {"smiles": "CCCN(CC(=O)Nc1ccccc1OC)C(=O)c1ccccn1", "inhibition": 0.49},
      {"smiles": "C=CCN1C(=O)c2ccc(C(=O)N(C)CC(=O)Nc3cccc(F)c3)cc2C1=O", "inhibition": 0},
      {"smiles": "CCOC(=O)c1c(C)[nH]c(C(=O)OCC(=O)NCc2ccc(OC)c(OC)c2)c1C", "inhibition": 3.95},
      {"smiles": "COc1ccc(C)cc1Nc1n[n+](-c2ccccc2)c(-c2cccc(Cl)c2Cl)s1", "inhibition": 60},
      {"smiles": "COc1ccc(C)cc1Nc1n[n+](-c2ccccc2)c(-c2cc(OC)c(OC)cc2Br)s1", "inhibition": 62.1},
      {"smiles": "COC(=O)C1=C(C(=O)OC)[C@@H]2N(C)c3ccc(OC)cc3[C@@]23C[C@@H](C(=O)OC)N(C(=O)CC(C)C)C3=N1", "inhibition": -3.14},
      {"smiles": "O=C(C1=C(O)C(=O)N(Cc2ccco2)C1c1ccccc1F)c1cccs1", "note": "(centres undefined)", "inhibition": 12.7},
      {"smiles": "Cc1cc(C)n(-c2ccc(F)cc2CN2CCN(C3CCCC3)C(CCO)C2)n1", "note": "(centres undefined)", "inhibition": 8.29},
      {"smiles": "C=C(C)C1CC=C(CN2CCC(O)CC2)CC1", "note": "(centres undefined)", "inhibition": -0.8},
      {"smiles": "C=C(C)C1CC=C(CN2CC(C)OC(C)C2)CC1", "note": "(centres undefined)", "inhibition": -4.9},
      {"smiles": "CCOC(=O)c1c(/N=C/N(C)C)sc(/C=N/Nc2ccccc2)c1-c1ccccc1", "inhibition": 4.1},
      {"smiles": "CCOC(=O)c1c(/N=C/N(C)C)sc(/C=N/Nc2ccccc2)c1-c1ccc(Cl)cc1", "inhibition": 69}
    ]}
  ]
}
